A short description of experiment [1]: viability loss with induced miR-34 in A549 – imaging, A549 dox-inducible miR-34, nuclei and caspase counts, primary screen (AID 1347080). The settings on record: A549 miR-34 inducible, Hoechst nuclei count, 48 h.
A short description of experiment [2]: MELAS cybrid and Rieske KO viability enhancers – cell-based, MELAS cybrids, Rieske KO mouse fibroblasts, CellTiter-Glo, primary screen (AID 1508586;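 active means mean z-score across replicates of 1.96 or higher in either the MELAS or the Rieske mutant cell line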;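 further: z relative to plate mean and SD of compound and empty wells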). The settings on record: low glucose. In general terms: In ATP-based viability assays light output follows the ATP content of the culture.
Setting [3] is: stronger effect = lower value, cell number ratio, induced over uninduced.
The mark [4] stands for this setting: measured here: relative caspase fold change +Dox/-Dox.
Setting [5] is: measured here: total cells with miR-34 induction, stronger effect = lower value.
[6] abbreviates: measured here: total cells without miR-34 induction.
[7] abbreviates: MELAS cybrid survival, CellTiter-Glo 48 h, stronger effect = higher value.
Setting [8] is: Rieske KO mouse fibroblast survival, CellTiter-Glo 72 h.

Each structure is given as a SMILES string. Calls of active or inactive are those of the source.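 How the source made its calls, unless noted: active means compounds whose cell count with miR-34 switched on is under 0.7 times the count with it off; inactive means the rest.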
Further: test concentration not given here.

For `Cn1c(=O)cc(N2CCCC(N)C2)n(Cc2ccccc2C#N)c1=O` (configuration not stated), the fold change in experiment [1] (setting [3]) was 0.958 (inactive); in experiment [1] (setting [4]) it was 0.837. Besides, the cell count in experiment [1] (setting [5]) came to 8510; in experiment [1] (setting [6]), 8880. The z-score is -0.12 (inactive) in experiment [2] (setting [7]) and -0.0809 in experiment [2] (setting [8]).
For the compound `C#C[C@]1(O)CC[C@H]2[C@@H]3CCC4=CC(=O)CC[C@@H]4[C@@H]3CC[C@@]21C`, the fold change in experiment [1] (setting [3]) was 0.857 (inactive); in experiment [1] (setting [4]), 0.775. Further, the values for the cell count in experiment [1] (setting [5]) and in experiment [1] (setting [6]) were 7940 and 9270, respectively. Also, the values for the z-score in experiment [2] (setting [7]) and in experiment [2] (setting [8]) were -0.24 (inactive) and -0.172, respectively.
As to `Oc1cc(O)cc(C=Cc2ccc(O)c(O)c2)c1`, the fold change in experiment [1] (setting [3]) is 0.901 (inactive); in experiment [1] (setting [4]) it was 0.971. The cell count in experiment [1] (setting [5]) came out at 9720; in experiment [1] (setting [6]), 10800. Also, the z-score in experiment [2] (setting [7]) was -0.345 (inactive); in experiment [2] (setting [8]) it was 0.783.
For the compound `CCC(C)C(=O)OC1CC(O)C=C2C=CC(C)C(CCC(O)CC(O)CC(=O)O)[C@H]21` (some centres not stated), the fold change in experiment [1] (setting [3]) is 0.937 (inactive); in experiment [1] (setting [4]), 0.958. In addition, the cell count is 7720 in experiment [1] (setting [5]) and 8230 in experiment [1] (setting [6]). Besides, the z-score in experiment [2] (setting [7]) was 0.0242 (inactive); in experiment [2] (setting [8]), -0.0533.
Turning to `Cc1cc2c(F)c(Oc3ncnn4cc(OCC(C)O)c(C)c34)ccc2[nH]1` (configuration not stated), the fold change in experiment [1] (setting [3]) was 1.07 (inactive); in experiment [1] (setting [4]) it was 0.907. In addition, the cell count in experiment [1] (setting [5]) was found to be 4250; in experiment [1] (setting [6]) it was 3990. The z-score in experiment [2] (setting [7]) is -0.638 (inactive); in experiment [2] (setting [8]) it was 0.759.
As for `CC(CNC(=O)c1cccnc1)NC(=O)c1cccnc1` (configuration not stated), the fold change in experiment [1] (setting [3]) was 0.92 (inactive); in experiment [1] (setting [4]) it was 1.03. Besides, the figures for the cell count in experiment [1] (setting [5]) and in experiment [1] (setting [6]) were 9140 and 9930, respectively. Also, the z-score in experiment [2] (setting [7]) was -0.163 (inactive); in experiment [2] (setting [8]), -0.298.
As to `C[C@]12CC[C@H]3c4ccc(O)cc4CC[C@H]3[C@@H]1CCC2O` (some centres not stated), the fold change in experiment [1] (setting [3]) was 0.784 (inactive); in experiment [1] (setting [4]), 0.957. The cell count in experiment [1] (setting [5]) was determined as 6520; in experiment [1] (setting [6]), 8310. Besides, the z-score is -0.389 (inactive) in experiment [2] (setting [7]) and -0.286 in experiment [2] (setting [8]).
With `O=C(O)CC1CC(c2ccccc2)=NO1` (configuration not stated), the values for the fold change in experiment [1] (setting [3]) and in experiment [1] (setting [4]) were 0.969 (inactive) and 0.43, respectively. In addition, the cell count in experiment [1] (setting [5]) came to 8760; in experiment [1] (setting [6]), 9040. Also, the z-score in experiment [2] (setting [7]) was -0.328 (inactive); in experiment [2] (setting [8]), 0.698.
On to `CCOC(=O)Nc1cc(-c2ccc(C)c(NS(C)(=O)=O)c2)nn2c(C)nnc12`, for which the fold change in experiment [1] (setting [3]) is 1.01 (inactive); in experiment [1] (setting [4]), 0.716. In addition, the values for the cell count in experiment [1] (setting [5]) and in experiment [1] (setting [6]) were 4010 and 3970, respectively. Besides, the z-score is -0.585 (inactive) in experiment [2] (setting [7]) and -4.44 in experiment [2] (setting [8]).
In the case of `CC1CN(CC(=O)Nc2ccc3c(c2)Cc2cccc(-c4cc(=O)cc(N5CCOCC5)o4)c2S3)CC(C)O1` (configuration not stated), the fold change is 0.994 (inactive) in experiment [1] (setting [3]) and 1.1 in experiment [1] (setting [4]). The cell count in experiment [1] (setting [5]) was 5760; in experiment [1] (setting [6]), 5800. Besides, the z-score in experiment [2] (setting [7]) is 2.51 (active); in experiment [2] (setting [8]) it was 1.29.
`CC(CN1CC(=O)NC(=O)C1)N1CC(=O)NC(=O)C1` (configuration not stated): the fold change was 0.969 (inactive) in experiment [1] (setting [3]) and 1.09 in experiment [1] (setting [4]). Further, the cell count is 5760 in experiment [1] (setting [5]) and 5950 in experiment [1] (setting [6]). The z-score in experiment [2] (setting [7]) was -0.442 (inactive); in experiment [2] (setting [8]), 0.325.
As to `CC(=O)O[C@@]1(C(C)=O)CC[C@H]2[C@@H]3C=C(Cl)C4=CC(=O)C5CC5[C@]4(C)[C@@H]3CC[C@@]21C` (some centres not stated), the fold change in experiment [1] (setting [3]) is 0.94 (inactive); in experiment [1] (setting [4]), 0.713. Further, the cell count was found to be 7720 in experiment [1] (setting [5]) and 8210 in experiment [1] (setting [6]). Moreover, the results for the z-score in experiment [2] (setting [7]) and in experiment [2] (setting [8]) were -0.351 (inactive) and 0.528, respectively.
Take `O=C(C=Cc1ccccc1)NC(NC(=S)Nc1ccc(Cl)cc1)C(Cl)(Cl)Cl` (configuration not stated): the fold change was 0.995 (inactive) in experiment [1] (setting [3]) and 0.524 in experiment [1] (setting [4]). The figures for the cell count in experiment [1] (setting [5]) and in experiment [1] (setting [6]) were 2510 and 2520, respectively. Further, the results for the z-score in experiment [2] (setting [7]) and in experiment [2] (setting [8]) were -0.431 (inactive) and -0.459, respectively.
On to `CCCC(NC(=O)C(C#N)=Cc1cccc(Br)n1)c1ccccc1` (configuration not stated), for which the fold change in experiment [1] (setting [3]) is 0.929 (inactive); in experiment [1] (setting [4]), 0.922. The results for the cell count in experiment [1] (setting [5]) and in experiment [1] (setting [6]) were 824 and 888, respectively. Moreover, the z-score is 3.82 (active) in experiment [2] (setting [7]) and -1.38 in experiment [2] (setting [8]).
Take `C=CCC1C=C(C)CC(C)CC(OC)C2O[C@@](O)(C(=O)C(=O)N3CCCC[C@H]3C(=O)OC(C(C)=CC3CCC(O)C(OC)C3)C(C)C(O)CC1=O)C(C)CC2OC` (some centres not stated): the fold change was 0.917 (inactive) in experiment [1] (setting [3]) and 0.834 in experiment [1] (setting [4]). Besides, the results for the cell count in experiment [1] (setting [5]) and in experiment [1] (setting [6]) were 7870 and 8580, respectively. Further, the z-score in experiment [2] (setting [7]) is -0.545 (inactive); in experiment [2] (setting [8]) it was 0.683.
For the compound `O=C1C(Cl)=C(N2CCOCC2)C(=O)N1c1ccc(Cl)c(Cl)c1`, the fold change in experiment [1] (setting [3]) was 0.939 (inactive); in experiment [1] (setting [4]), 0.753. Further, the cell count was determined as 7840 in experiment [1] (setting [5]) and 8360 in experiment [1] (setting [6]). In addition, the z-score in experiment [2] (setting [7]) is -0.367 (inactive); in experiment [2] (setting [8]), -0.893.
With `CNC(=O)c1cccc(-c2ccc3c(N4CCOCC4C)nc(N4CCOCC4C)nc3n2)c1` (configuration not stated), the fold change in experiment [1] (setting [3]) was 1 (inactive); in experiment [1] (setting [4]) it was 0.416. The cell count in experiment [1] (setting [5]) was 3420; in experiment [1] (setting [6]), 3410. Moreover, the results for the z-score in experiment [2] (setting [7]) and in experiment [2] (setting [8]) were 3.83 (active) and -2.15, respectively.

The record behind these values is PubChem BioAssay.
